Experimental data published in PubChem BioAssay (NCI).
Compounds without any hit were thinned out: in the full panel of roughly 83,000, 20% have a hit.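 Method: cells in 96-well plates; compound added at one concentration; 48 h incubation; percent growth measured; values under 10 scored active.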 Values without a mark were called inactive. Calls of active or inactive are those of the source.

Legend:
Assay in all cases: NCI-60 one-dose screen, 48 h (100 = growth as untreated, 0 = no growth, -100 = all killed)
[1] = test system: NCI-H23 lung; settings: 10 µM unless noted
[2] = test system: NCI-H226 lung; settings: 10 µM unless noted
[3] = test system: NCI-H322M lung; settings: 10 µM unless noted
[4] = test system: HOP-62 NSCLC; settings: 10 µM unless noted
[5] = test system: NCI-H460 lung; settings: 10 µM unless noted
[6] = test system: HOP-92 NSCLC; settings: 10 µM unless noted
[7] = test system: NCI-H522 lung; settings: 10 µM unless noted
[8] = test system: A549/ATCC NSCLC; settings: 10 µM unless noted
[9] = test system: 786-0 renal; settings: 10 µM unless noted
[10] = test system: COLO 205 colon; settings: 10 µM unless noted
[11] = test system: DU-145 prostate; settings: 10 µM unless noted
[12] = test system: K-562 leukemia; settings: 10 µM unless noted
[13] = test system: MALME-3M melanoma; settings: 10 µM unless noted
[14] = test system: MDA-MB-231 breast; settings: 10 µM unless noted
[15] = test system: SF-268 CNS; settings: 10 µM unless noted
[16] = test system: SF-295 CNS; settings: 10 µM unless noted
[17] = test system: SF-539 CNS; settings: 10 µM unless noted
[18] = test system: M14 melanoma; settings: 10 µM unless noted
[19] = test system: RXF 393 renal; settings: 10 µM unless noted
[20] = test system: UACC-257 melanoma; settings: 10 µM

| Structure (SMILES) | growth [1] | growth [2] | growth [3] [%] | growth [4] | growth [5] | growth [6] | growth [7] | growth [8] | growth [9] | growth [10] | growth [11] | growth [12] | growth [13] | growth [14] | growth [15] | growth [16] | growth [17] | growth [18] | growth [19] [%] | growth [20] |
| --- | --- | --- | --- | --- | --- | --- | --- | --- | --- | --- | --- | --- | --- | --- | --- | --- | --- | --- | --- | --- |
| Cc1oc2nc[nH]c(=O)c2c1C(=O)/C=C/c1ccc(Cl)cc1Cl | 90% | 107% | 92.4 | 92.6% | 93.4% | 95.5% | 39.1% | 78.7% | 83.8% | 107% | 78.2% | 17.8% | 99.9% | 89% | 94.6% | 104% | 93.3% | 93.9% |  |  |
| COc1cc2oc(-c3cccc(NC(=O)Nc4ccc5c(c4)OCO5)c3)cc(=O)c2c(OC)c1OC | 64.5% | 87.6% | 79.4 | 63.2% | 37.7% | 17.2% | 41.5% | 61% | 65.1% | 75.8% | 65.4% | 41.9% | 75.7% | 61.3% | 75.6% | 60% | 81.8% | -9.91% (active) |  |  |
| CCn1cc(C2NC(=O)c3cc(F)ccc3N2)c2cccc(Cl)c21 (configuration not stated) | 30.8% | 49.5% | 45.5 | 28.5% | 6.22% (active) | 72% | -22.1% (active) | 3.82% (active) | 42.3% | -11.5% (active) | 11.6% | 5.32% (active) | 53.7% | 19% | 41.2% | 10.4% | -26.6% (active) | 1.23% (active) |  |  |
| COc1ccc(OC)c(/C=C2\Oc3cc(OCCN4CCCC4)ccc3C2=O)c1 | 87.7% | 104% | 97.4 | 87.2% | 99.1% | 92.3% | 103% | 103% | 93.9% | 97.9% | 96.5% | 3.51% (active) | 104% | 84.6% | 93.7% | 101% | 84.7% | 98.4% |  |  |
| COc1cc(C2C3=C(COC3=O)Nc3c2ccc2c3CCCC2)cc2c1OCO2 (configuration not stated) | 16.4% | -5.06% (active) | 47 | 21.9% | 3.74% (active) | 127% | -35.1% (active) | 25% | 18.7% | -67.7% (active) | -24.7% (active) | 12.7% | 92.1% | 6.67% (active) | 8.63% (active) | 13.3% | 4.95% (active) | 13.3% |  |  |
| C#CCN1C(=O)/C(=c2\sc3n(c2=O)C2C(NN=3)N(CC)C(=O)N2CC)c2ccccc21 (configuration not stated) | 18.5% | 98% | 44.3 | -4.91% (active) | 5.2% (active) | 58.1% | 25% | 23.3% | 12% | -12.2% (active) | 14.8% | 7.6% (active) | 43.6% | 21% | 50% | -13% (active) | -39.7% (active) | 26.1% |  |  |
| COc1ccc(NC(=S)/N=c2\oc3c(OC)cccc3cc2-c2cc3ccccc3[nH]2)cc1 | 70.1% | 58.8% | 80.8 | 37.6% | 69.8% | -9.96% (active) | 86.3% | 85.2% | 65% | 101% | 62.6% | 81.4% | 63.5% | 42.2% | 73% | 84.6% | 26.4% | 93.5% |  |  |
| Cc1cc(C(=O)CSc2nc3ccccc3c(=O)[nH]2)c(C)n1C | 97.7% | 97.8% | 100 | 93.5% | 113% | 73.1% | 98.9% | 43.2% | 91.9% | 109% | 102% | 110% | 87.5% | 90.4% | 110% | 81.9% | 90.2% | 112% |  |  |
| CC(C)(C)c1cn2cccc(C(=O)N3CCN(CC(=O)Nc4ccc(Cl)cc4C(=O)c4ccccc4Cl)CC3)c2n1 | 60.6% | 71.6% | 94.6 | 84.7% | 49.8% | -30% (active) | 54.9% | 27.6% | 55.3% | 54.2% | 73.3% | 33.5% | 86.4% | 73.5% | 85.8% | -5.34% (active) | 51.4% | 48.5% |  |  |
| COc1cc(NS(C)(=O)=O)ccc1Nc1c2ccc([N+](=O)[O-])cc2nc2c(C)cccc12 | -0.0901% (active) | -23.6% (active) | 39.6 | -2.67% (active) | -25.4% (active) | -23.8% (active) | -25.8% (active) | -35.8% (active) | -3.37% (active) | 25.3% | -13.1% (active) | 4.57% (active) | 14.4% |  | 7.28% (active) | -43.7% (active) | -13.7% (active) | 22.6% | 10.4 | 2.11% (active) |
| O=c1oc2c([nH]c3ccc4ccccc4c32)c2ccccc12 | 93.6% | 104% | 101 | 103% | 112% | 90.2% | 102% | 134% | 102% | 108% | 106% | 124% | 115% | 112% | 115% | 99.6% | 102% | 109% |  |  |
| CC(C)C(C(=O)CCN(C)C)c1ccc(Cl)cc1 (configuration not stated) | 103% | 94.9% | 99.3 | 98.4% | 104% | 96.8% | 74.2% | 61.6% | 102% | 106% | 88.6% | 96.7% | -90.7% (active) | 101% | 100% | 106% | 103% | 92.5% |  |  |
| CCC(=O)Nc1ccccc1C#C/C=C\C#Cc1ccccc1SC | 79.9% | 76.4% | 101 | 66.5% | 28.6% | 48.1% | 84.4% | 62.4% | 87.7% | 66.2% | 77.3% | 56% | 76.8% | 47.9% | 63.9% | 59.8% | 60.1% | 59.9% |  |  |
| COc1ccc(/C=c2\sc3n(c2=O)C2C(NN=3)N(C)C(=O)N2C)cc1 (configuration not stated) | 36.3% | 94.1% | 46.6 | 21% | 9.54% (active) | 54.7% | 10.1% | 33% | 23% | -8.52% (active) | 9.2% (active) | -34.6% (active) | 25% | 42.5% | 71.3% | -7.19% (active) | -16.6% (active) | 15.4% |  |  |
| CCN1C(=O)N(CC)C2Nn3c(s/c(=C\c4cccc(F)c4)c3=O)=NC21 (configuration not stated) | 62.7% | 96.1% | 96.6 | 68.1% | 53.9% | 49.1% | 64.4% | 72.5% | 77.5% | 70.7% | 59.1% | 26.8% | 72.3% | 66.5% | 76.1% | 61.1% | 68.3% | 89.6% |  |  |
| NC(=O)c1c(NC(=O)c2ccc3c(c2)OCO3)sc2c1CCC(=O)C2 | -12.6% (active) | -5.74% (active) | 14.8 | 14.9% | 3.04% (active) | -21% (active) | -58.9% (active) | -9.76% (active) | 12.2% | -42.2% (active) | 40% | 1.31% (active) | -44% (active) | -20.5% (active) | 21.5% | -4.12% (active) | -55.5% (active) | 16.7% |  |  |
| C=CC(=O)N[C@H](/C=C/C(=O)OCC)Cc1ccc(-c2cc(Cl)cc(Cl)c2)cc1 | 76.1% | 68.9% | 92.9 | 88.4% | 98.7% | 73.7% | 51.1% | 76.4% | 96% | 95.8% | 91.1% | 89.4% | 87.6% | 72.9% | 84.7% | 83.1% | 99.9% | 88.7% |  |  |
